# The list is not random: actives were taken first. Their share in the collection is about 1.8%.
# DENV2 CPE rescue: inhibitors of DENV2 cytopathic effect | DENV2-infected cells, cytopathic effect rescue, plate reader | CPE inhibition, % at 9.99 µM | hit rate 1.7% among 350,000; in the data active = CPE inhibition above about 20%, passing the limit was not always enough; inconclusive = no clear call, values can overlap the other calls; tested in BHK-21 cells
# ERp5 inh: blocks human ERp5 reductase activity on insulin; Q15084; ERp5 insulin aggregation, absorbance 650 nm, 90 min; inhibition, % at 9.99 µM; hit rate 0.05% among 350,000; AID 651711;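 active = mean replicate inhibition above about 25%, with every replicate also reaching it, limit read from the data, passing the limit was not always enough; inconclusive = only one of those two criteria met; inactive = neither criterion met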
# PDI turbidity: PDI (human) enzyme inhibition. inhibition, % at 10 µM. PDI insulin aggregation turbidity, A650, 90 min. AID 588391. hit rate 0.052% among 350,000;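 active = mean inhibition across replicates of 30% or more, whatever share of single replicates reach that level; inconclusive = mean inhibition below 30% while every single replicate reaches 30%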
# Target sequence (P07237 whole entry, looked up): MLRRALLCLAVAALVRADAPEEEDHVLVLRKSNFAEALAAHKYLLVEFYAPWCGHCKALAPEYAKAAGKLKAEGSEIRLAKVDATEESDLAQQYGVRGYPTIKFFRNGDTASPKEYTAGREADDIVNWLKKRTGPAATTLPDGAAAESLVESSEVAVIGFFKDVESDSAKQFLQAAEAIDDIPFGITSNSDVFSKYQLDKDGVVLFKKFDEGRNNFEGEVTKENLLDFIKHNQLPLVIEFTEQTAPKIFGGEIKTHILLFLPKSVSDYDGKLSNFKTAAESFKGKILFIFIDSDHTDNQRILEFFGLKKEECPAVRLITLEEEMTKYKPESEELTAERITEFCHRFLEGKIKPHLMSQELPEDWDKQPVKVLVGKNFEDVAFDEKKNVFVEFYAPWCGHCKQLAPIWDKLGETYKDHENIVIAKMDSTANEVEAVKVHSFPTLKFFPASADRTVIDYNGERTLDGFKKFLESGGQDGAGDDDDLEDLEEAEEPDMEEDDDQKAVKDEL
# ERAP1 inh: blocks human ERAP1 aminopeptidase activity; Q9NZ08; recombinant ERAP1, Leu-AMC fluorescence, 60 min; inhibition, % at 10.7 µM; hit rate 0.15% among 340,000; AID 652197;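 active = mean replicate inhibition of at least 30%, or all replicates individually reaching that 30% level; inactive = mean below 30% and not every replicate reaching it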
# AF4-AF9 inh: blocks AF4 peptide binding to human AF9; AlphaScreen, biotin-AF4 peptide binding to FLAG-AF9; inhibition, % at 10 µM; hit rate 0.47% among 350,000;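 active = every replicate reaching a set inhibition limit, whatever the replicate mean, cut at about 25% in these data; inconclusive = mean inhibition reaches that limit but some replicates miss it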
# A number is an active result; n = inactive; u = inconclusive; x = no result given; ! = repeats disagree.
SMILES,DENV2 CPE rescue,ERp5 inh,PDI turbidity,ERAP1 inh,AF4-AF9 inh
CC(Sc1nc(-c2ccccc2)cc(C(F)(F)F)n1)C(=O)N1CCCC1 (stereo unspecified),n,n,n,n,49
C/C=C/c1ccc([C@H]2[C@@H](CO)N[C@@H]2CNC(=O)C2CC2)cc1,n,n,x,n,n
NC(=O)CCc1c[nH]c2ccccc12,x,x,n,x,x
CC(C)Cc1nc2c(nnn2Cc2ccccc2F)c(=O)[nH]1,n,n,n,x,37.7
Cc1ccc(S(=O)(=O)Nc2ccc3c(c2)C(=O)N([C@@H](C)CO)C[C@@H](C)[C@@H](CN(C)C)O3)cc1,n,n,x,n,n
COC(=O)CC(=O)O[C@H]1C=C[C@@H](NC(=O)OC(C)(C)C)C1,n,n,n,n,n
O=C1CCCCC(=O)[C@H](O)C[C@H](c2ccccc2)O1,n,n,x,n,n
O=C1[C@H](Cc2ccccc2)NCC=CC[C@H](c2ccc(Cl)cc2)N1Cc1ccccc1,25,n,n,x,n
C[C@H]1CN([C@@H](C)CO)C(=O)c2cc(-c3cccc(C#N)c3)cnc2O[C@H]1CN(C)Cc1cncnc1,n,n,x,n,n
COc1cccc(S(=O)(=O)Nc2ccc3c(c2)OC[C@@H](C)N(Cc2ccccc2F)C[C@@H](C)[C@H](OC)CN(C)C3=O)c1,u,n,x,x,n
COc1cccc(NC(=O)N(C)C[C@@H]2Oc3cc(-c4ccccc4F)ccc3S(=O)(=O)N([C@H](C)CO)C[C@@H]2C)c1,u,n,x,n,n
Cc1cccc(-c2ccc([C@H]3[C@H](CO)N4CCCCN(S(=O)(=O)c5cccc(C)c5)C[C@@H]34)cc2)c1,n,n,x,n,n
CO[C@@H]1CN(C)C(=O)c2ccc(NC(=O)NC(C)C)cc2OC[C@@H](C)N(CCC(F)(F)F)C[C@H]1C,n,n,x,n,n
NS(=O)(=O)c1ccc(N/N=C2/CCCCC2C2CCCCC2)c([N+](=O)[O-])c1 (stereo unspecified),n,u,n,n,30
CC(C)CC#Cc1cnc2c(c1)C(=O)N([C@H](C)CO)C[C@H](C)[C@H](CN(C)C(=O)C1CCOCC1)O2,n,n,x,n,n
O=C(NC1CCCC1)N1CCCCN2[C@H](CO)[C@@H](c3ccc(-c4cncnc4)cc3)[C@@H]2C1,34,n,x,n,n
COc1ccc2c3c([nH]c2c1)[C@H](CO)N(C(=O)C1CCOCC1)CC31CCN(Cc2nccs2)CC1,n,84,x,n,n
C[C@@H]1CN([C@H](C)CO)C(=O)c2cc(NC(=O)Nc3ccc(F)cc3)ccc2O[C@H]1CN(C)Cc1ccncc1,36.9,n,x,n,n
C[C@H]1CN([C@@H](C)CO)C(=O)c2cccc(NS(=O)(=O)c3cn(C)cn3)c2O[C@H]1CN(C)C,n,n,x,n,n
O=C(c1cccnc1)N1CCCCN2[C@H](CO)[C@@H](c3ccc(C#Cc4cccnc4)cc3)[C@H]2C1,25,x,x,x,n
CC(=O)CC(=O)O[C@@H]1C=C[C@H](NC(=O)OC(C)(C)C)C1,29,n,x,n,n
COc1ccc(NC(=O)N(C)C[C@H]2OCCCC[C@@H](C)Oc3ccc(NC(=O)CCC(F)(F)F)cc3C(=O)N([C@@H](C)CO)C[C@@H]2C)cc1,n,n,x,n,n
Cc1cc(F)cc(-c2cc(C(=O)NCC3CCCCC3)[nH]n2)c1,27.1,n,n,n,n
O=C(CC1CC1)Nc1ccc2c(c1)[C@H]1C[C@@H](CC(=O)N3CCOCC3)O[C@H](CO)[C@H]1O2,n,x,x,x,x
COc1ccc(NC(=O)N(C)C[C@@H]2Oc3ccc(NS(=O)(=O)c4c(C)noc4C)cc3C(=O)N([C@@H](C)CO)C[C@@H]2C)cc1,26.9,n,x,n,n
SMILES,DENV2 CPE rescue,ERp5 inh,PDI turbidity,ERAP1 inh,AF4-AF9 inh
Cc1cccc(S(=O)(=O)N2CCCCN3[C@H](CO)[C@H](c4ccc(-c5ccncc5)cc4)[C@@H]3C2)c1,33,n,x,n,n
COc1ccc(C#Cc2ccc([C@H]3[C@@H](CO)N4CCCCN(C(=O)c5ccncc5)C[C@@H]34)cc2)cc1,59.1,n,x,n,n
CCC(=O)N(C)C[C@H]1Oc2ncc(-c3ccccc3OC)cc2C(=O)N([C@@H](C)CO)C[C@@H]1C,u,n,x,n,n
C[C@H](CO)N1C[C@H](C)[C@@H](CN(C)Cc2ccc(O)cc2)OCc2cnnn2CCCC1=O,42!,n,n,n,n
CS(=O)(=O)N1CCc2cc(C(=O)N3CCN(c4ccc(F)cc4)CC3)ccc21,n,n,n,n,n
F[B-](F)(F)c1cnc2ccccc2c1,26,n,n,n,n
COc1ccc(S(=O)(=O)Nc2ccc3c(c2)C(=O)N([C@@H](C)CO)C[C@@H](C)[C@H](CN(C)C(=O)CCCN(C)C)OCCCC[C@@H](C)O3)cc1,31,n,x,n,n
COc1ccc2c3c([nH]c2c1)[C@H](CO)N(C(C)=O)CC31CN(Cc2ccccc2Cl)C1,n,n,x,n,26
CCCC(C)C1c2c(c(C)c(C)oc2=O)Oc2c(C)c(C)oc(=O)c21 (stereo unspecified),x,n,n,n,n
COc1ccc2c3c([nH]c2c1)[C@H](CO)N(C(=O)c1cnccn1)CC31CN(C(=O)c2cnccn2)C1,n,x,x,x,n
CCC(=O)N1CC(=O)N2[C@H](CO)[C@@H](c3ccc(-c4cccnc4)cc3)[C@H]2C1,n,n,x,n,n
COCC(=O)N1CCCCN2[C@H](CO)[C@@H](c3ccc(C#Cc4cccnc4)cc3)[C@H]2C1,32,n,x,n,n
C[C@@H]1CCCCO[C@H](CN(C)C(=O)Nc2ccc(C(F)(F)F)cc2)[C@@H](C)CN([C@@H](C)CO)C(=O)c2cc(NC(=O)c3ccncc3)ccc2O1,n,n,x,n,n
COc1ccc(C#Cc2ccc([C@@H]3[C@@H](CO)N4CCCCN(C(=O)c5ccncc5)C[C@H]34)cc2)cc1,28.5,n,x,n,n
C[C@@H]1CCCCO[C@H](CN(C)C(=O)c2ccncc2)[C@@H](C)CN([C@H](C)CO)C(=O)c2cc(NC(=O)NC3CCCCC3)ccc2O1,n,x,x,x,x
O=C(C[C@@H]1C[C@H]2c3cc(NS(=O)(=O)c4ccc(F)cc4)ccc3O[C@H]2[C@@H](CO)O1)NC1CCCC1,n,n,x,n,n
O=C(CCc1ccccc1)Nc1cccc([N+](=O)[O-])c1,n,n,n,n,n
